Shown are actives, neighbours in structure and some others; about 22% of the full set was active somewhere.
Measles CPE = protection of cells from measles virus; Measles virus-infected cells, CPE protection, absorbance; protection (pct of control), % at 4 µM; 1.5% of 140,000 active; in the data active = protection mostly above about 24%, no sharp cut-off; inactive = mostly below about 26%
CYP2C19 act = cytochrome P450 2C19 (human) activation | AID 1025 | P33261 | activation factor at 5 µM | 96,000 tested, under 10 active | recombinant CYP2C19, luciferin-H EGE luminescence; hits give high values; 0 = fully inhibited enzyme, 1 = untreated enzyme;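 active = activation factor of at least 2 at 5 µM in the primary screen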;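 also: 0 = wells with 2.5 mM tranylcypromine and 1 = vehicle-only wells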
CYP2C9 inh = blocks human cytochrome P450 2C9; P11712; CYP2C9 Supersomes, luciferin-H conversion, luminescence; inhibition, % at 5 µM; 20% of 96,000 active; AID 777;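 active = blocking of liver enzyme CYP2C9 beyond about 50% at 5 µM, limit read from the data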
Target sequence (P11712 whole entry, looked up): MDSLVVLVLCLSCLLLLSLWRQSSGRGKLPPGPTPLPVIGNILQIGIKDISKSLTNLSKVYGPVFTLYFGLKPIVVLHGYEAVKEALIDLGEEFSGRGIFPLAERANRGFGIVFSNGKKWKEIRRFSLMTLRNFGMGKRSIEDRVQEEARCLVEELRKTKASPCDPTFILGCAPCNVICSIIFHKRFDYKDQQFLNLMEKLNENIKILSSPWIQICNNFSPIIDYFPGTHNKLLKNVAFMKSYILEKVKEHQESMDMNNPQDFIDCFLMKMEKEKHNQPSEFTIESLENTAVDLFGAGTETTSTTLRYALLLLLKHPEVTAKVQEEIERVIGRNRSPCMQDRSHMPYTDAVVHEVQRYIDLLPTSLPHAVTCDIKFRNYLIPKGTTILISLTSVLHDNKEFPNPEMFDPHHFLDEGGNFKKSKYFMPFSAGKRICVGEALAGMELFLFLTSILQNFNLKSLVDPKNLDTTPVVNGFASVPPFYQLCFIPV
CYP2C19 inh = inhibitors of human CYP2C19; inhibition, % at 5 µM; P33261; AID 778; 21% of 96,000 active; CYP2C19 Supersomes, luciferin-H EGE luminescence, 30 min;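 active = CYP2C19 inhibition above a set limit at 5 µM in the primary screen, cut at about 50% in these data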;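 also: plate controls were negative control wells for no effect and 2.5 mM tranylcypromine positive control for full effect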
CYP2C9 act = increases human cytochrome P450 2C9 activity | recombinant CYP2C9, luciferin-H conversion, luminescence; hits give high values; factor 1 = untreated enzyme, 0 = blocked | P11712 | activation factor at 5 µM | 1.4% of 96,000 active;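 active = activation factor of 2 or more for CYP2C9 at a 5 µM dose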;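 also: 0 = sulfaphenazole-blocked wells and 1 = vehicle-only wells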
* hit, by the source's call; x = no result shown.

SMILES	Measles CPE	CYP2C19 act	CYP2C9 inh	CYP2C19 inh	CYP2C9 act
CC1CCC(NC(=O)Cn2cc3c(n2)CCCC3)CC1 (stereo unspecified)	19	0.5	8	47	0.9
Cc1cc(C)c(-c2csc(NC(=O)c3n[nH]c(=O)c4ccccc34)n2)c(C)c1	62*	x	x	x	x
COc1ccc(OC)c(S(=O)(=O)Nc2ccccc2C)c1	20	0.1	23	87*	0.8
CC(=O)Nc1cccc(OCC(=O)Nc2ccc(F)cc2)c1	13	0.3	-33	68*	1.3
COc1cccc(-c2nc(NC(C)(C)C)c3ccccc3n2)c1O	11	0.7	84*	31	0.2
CCOC(=O)C1=C(CNCc2ccc(C)cc2)NC(=O)NC1c1cc(C)ccc1C (stereo unspecified)	15	0.5	55*	47	0.5
CSc1nc(-c2ccco2)nn1S(=O)(=O)c1ccccc1	8	0.2	-115	83*	2.1*
C/C(=N\O)C(C)(C)NC(=O)Nc1ccc(Cl)cc1	7	0.8	24	21	0.8
CC(CC(=O)Nc1ccc(C(N)=O)cc1)c1ccccc1 (stereo unspecified)	29*	x	x	x	x
O=C(c1ccco1)N1CCN(CC(O)COc2ccc3oc4ccccc4c3c2)CC1 (stereo unspecified)	7	0.9	51*	15	0.5
Cn1nnnc1SCC(=O)N1c2ccccc2Sc2ccc(Cl)cc21	3	0.3	36	75*	0.6
CCc1ccc(C(=O)CSC2=C(C#N)C(c3ccco3)C(C(C)=O)=C(C)N2)cc1 (stereo unspecified)	40	0.5	76*	48	0.2
COc1cccc2c1C(=O)CC2NC(=O)C(F)(F)F (stereo unspecified)	2	0.9	11	7	0.9
Cc1cc(C)nc(NS(=O)(=O)c2ccc(NC(=S)NC(=O)C(C)(C)C)cc2)n1	12	1	21	-3	0.8
COc1ccc(N=Cc2nc(-c3ccccc3)oc2OC(=O)c2ccccc2)cc1	21	x	x	x	x
COc1ccc(-c2nnc3sc(-c4ccccc4OC)nn23)cc1	x	1	19	-4	0.8
CCN(CC)CCCNC(=O)C1c2cc(OC)c(OC)cc2C(=O)N(C)C1c1cccs1 (stereo unspecified)	13	0.3	19	74*	0.8
Cc1noc(C)c1S(=O)(=O)N1CCC(C(=O)N2CCN(C3CCCC3)CC2)CC1	43*	0.9	10	12	0.9
O=C(CNC(=O)c1ccc(Oc2ccccc2)cc1)OCc1ccc(Br)cc1	6	x	x	x	x
CC(=O)N1N=C(c2ccc(Br)cc2)OC1(C)CC(=O)Nc1ccccc1 (stereo unspecified)	8	x	x	x	x
COc1ccc(S(=O)(=O)N(C)CC(=O)NCCC2=CCCCC2)cc1	5	0.7	-136	32	2.4*
Cc1nc2ccccc2c(=O)n1/N=C/c1cn(-c2ccccc2)nc1-c1cccs1	16	0.2	98*	80*	0
O=C(NCc1ccccn1)C1CCN(S(=O)(=O)c2cnc[nH]2)CC1	20	1.1	-6	-13	1.1
COc1ccc(CN(CCCN2CCOCC2)S(=O)(=O)N(C)C)cc1OC	11	0.9	3	9	1
Cc1csc(-c2cnn(-c3ccccc3)c2NC(=O)c2cccc(C(F)(F)F)c2)n1	22*	0.8	48	22	0.5
SMILES	Measles CPE	CYP2C19 act	CYP2C9 inh	CYP2C19 inh	CYP2C9 act
Cc1cccc(C)c1Nc1nnc(SCc2nc3ccccc3s2)s1	19	x	x	x	x
CCOC(=O)COc1c(C=O)cc(Br)cc1OC	11	0.4	-98	56*	2*
O=C(CCc1nc(-c2ccccc2)c(-c2ccccc2)o1)OCc1ccc(Cl)cc1	2	1	29	4	0.7
COc1ccc(-n2nnnc2SCC#CCO)cc1	5	0.1	45	90*	0.6
CCS(=O)(=O)n1nc(-c2ccco2)nc1SC	23	0.7	37	35	0.6
O=C(CSc1cn(CCNC(=O)c2cccs2)c2ccccc12)NC1CCCCC1	7	0.4	92*	59*	0.1
CCN(CC)S(=O)(=O)c1cccc(-c2nnc(SC(C)C(N)=O)n2CCc2ccccc2)c1 (stereo unspecified)	5	0.5	56*	46	0.4
COc1cc(OC)cc(C(=O)N2CCCc3ccccc32)c1	4	0.2	24	76*	0.8
N/C(=N\OC(=O)COc1ccc(Br)cc1)c1ccncc1	10	x	x	x	x
C=CCn1c(SCC(=O)Nc2sccc2C(N)=O)nc2ccc(Cl)cc2c1=O	8	1	18	-2	0.8

Assay outcomes from PubChem BioAssay.
